Assay results reported in the OligoGym collection.

Each sequence was assayed against VGLL2 (assay: pooled miR-30 sensor sort-seq; sequence = guide strand). Conditions: shRNA.
Note: reference of the scale not given here.

Sequence | sensor-assay potency score (higher = more potent)
TTGTCTAACAACAGCTGCATTT | -1.41
TAACAAAATAATTCACATCAGC | -0.803
TTACTTCTCTACCACAGTCTTA | -0.551
TAAGTGAAGAGGACGCAGCGGG | -0.197
TTCTCTACCACAGTCTTAGATG | -1.22
TTAAACATAACTCAGTCTTTGG | -0.689
TTGGATTTGCTCTTTCAGCAGC | -0.344
TAATGTTCGTCTCTTCTTCCTC | -0.332
TATAATCACACTACCTAACAAA | -1.39

These sequences were tested against VIPR2 in the same assay as above. Conditions: shRNA.

Sequence | sensor-assay potency score (higher = more potent)
TCTGGGAACGTCTCTGACCATC | -1.08
TTCACCAGAATATAAAACGTGA | -0.447
TAGTGGACGCCGAACAGCGGGA | -0.939
TTCAGGTGGATGTAATTCCTGG | -0.512
TTGACCAGCACTGAGATGGCTC | -0.324
TTGCTGAAGACTTTTGGGCAGG | -1.06
TCTTGTACTGAGACTGGTCGTT | -0.0864
TTTGAGACCTCAGAAGCTCTGC | 0.397
TTTTGCTTATGTTTCCTGCTTT | 0.362
TTTGCTGTAAAAATTGCTGAAG | -0.647
TAAAACGTGATCTTGCTCTCAT | 1.2
TTTCGCTTCAGCTCGCACTGCA | 0.156

What follows are sequences tested against VKORC1 in the same assay as above. Conditions: shRNA.

Sequence | sensor-assay potency score (higher = more potent)
TAGGTGGTGATACAAACAATGC | -1.84
AACAATGCAGAAATCATAGAGC | -0.667
TTGGACCTTCCGGAAACTGAGC | -1.21
AGCACGAAGAACAGGATCCAGG | -2.45
TCATAGAGCACGAAGAACAGGA | 0.298
TTGATAGCATAGGTGGTGATAC | -0.976
ATAGGTGGTGATACAAACAATG | -1.33
ATAGCATAGGTGGTGATACAAA | -1.7
TAGAGCGAGAGCACTAAGCCCG | -0.598
TCACGTTGATAGCATAGGTGGT | -0.749
TAGAGCACGAAGAACAGGATCC | -0.705
TTGATTGAGGATGCTGTCCTGT | 0.167

These sequences were tested against VN1R2 in the same assay as above. Conditions: shRNA.

Sequence | sensor-assay potency score (higher = more potent)
TTTTACTTTCATCTCTGCCCAC | -0.563
TACAAGACCAAAACGATGGAGC | -0.2
TTGGGGTAGAGATTGTTCCTAC | -0.232
TTCTTTGTGATGTTGTTGTTGC | -0.241
TTTGGTGGGTTTCTCTCCGTGT | -0.0937
TTATTGGATACAAAGCAGGAGA | -0.969
TTAGATAGGATAACCAAGGAGT | -0.311
